Screens (PubChem BioAssay)
TWEAK Fn14 block = TWEAK-Fn14 signaling inhibition. TWEAK-stimulated Fn14 reporter cells, luciferase luminescence, 8 h. inhibition, % at 10 µM. 2% of 360,000 active; in the data active = inhibition above about 50%
LMP1 NFkB inh = inhibitors of Epstein-Barr LMP1-induced NF-kappaB reporter; LMP1-induced NF-kappaB luciferase reporter cells, luminescence; inhibition, % at 12.5 µM; 0.69% of 350,000 active; in the data active = inhibition above about 41%; inconclusive = no clear call, values can overlap the other calls;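 also: 0% = neutral control wells and 100% = reference inhibitor control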
TROY signal inh = TROY signaling inhibition; inhibition, % at 10 µM; Q293 LMP1-TROYcd NF-kB luciferase reporter, 4 h; 0.98% of 360,000 active;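 active = compounds whose plate-normalised and pattern-corrected inhibition of the luciferase reporter signal at the single screening dose is 50% or more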
MITF TRPM1 HTS = MITF TRPM1 promoter activation in melanoma cells | SK-MEL-5 TRPM1-promoter luciferase, 24 h; % of positive control, neutral wells = 0 | activation, % at 12.5 µM | 0.75% of 300,000 active;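 active = mean activation of at least 80% with every replicate also reaching 80%; inconclusive = mean reaches 80% but some replicate falls short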;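 also: 0% = neutral control wells and 100% = parthenolide positive control wells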
LGR2 inh = Drosophila LGR2 receptor signaling inhibition; HEK293 LGR2, CRE-luciferase, bursicon-stimulated, 4 h; inhibition, % at 9.99 µM; 0.35% of 380,000 active; AID 720647;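 active = drop in luminescence signal, shown as inhibition above about 50% in the replicate tests, limit read from the data, passing the limit was not always enough; inconclusive = probably only some replicates passing the limit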;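 also: agonist challenge used bursicon conditioned medium at about half maximal strength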
MITF TRPM1 inh = reduces MITF-dependent TRPM1 promoter luciferase signal. inhibition, % at 12.5 µM. 0.83% of 330,000 active. AID 488899. SK-MEL-5 TRPM1 promoter luciferase, 24 h;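 active = mean inhibition across replicates of 60% or more, whatever share of single replicates reaches that level; inconclusive = some that reach 60%, reason not given; inactive = mean inhibition across replicates below 60%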
An asterisk follows results filed as active; ? = inconclusive; / = no result given; + = active, no number. An excerpt weighted towards active compounds, which were near 3% of everything screened.

SMILES	TWEAK Fn14 block	LMP1 NFkB inh	TROY signal inh	MITF TRPM1 HTS	LGR2 inh	MITF TRPM1 inh
Cc1nc(Nc2nc3c(c(=O)[nH]2)CCC3)nc2ccccc12	69*	-20	-36	-13	/	15
CNC[C@@H]1Oc2cc(-c3ccccc3F)ccc2S(=O)(=O)N([C@@H](C)CO)C[C@H]1C	/	/	/	/	17	/
CCc1ccc(OCC(=O)NC(NC(=S)Nc2ccccc2OC)C(Cl)(Cl)Cl)cc1 (stereo not given)	25	-6	25	4	11	-7
COC(=O)[C@@H]1[C@@H](CO)[C@@H]2Cn3c(ccc(-c4ccccc4OC)c3=O)[C@@H]2N1CC1CCCC1	/	/	/	/	-6	/
O=[N+]([O-])c1cc(Cl)ccc1Oc1ccc(-c2nnco2)cc1	12	-3	62*	-18	-18	18
COc1ccc(-c2cc(C3CCN(c4ccc(C(C)=O)cc4[N+](=O)[O-])CC3)[nH]n2)cc1	71*	4	74*	/	/	19
Nc1cc2[nH]c(=O)c3ccccc3c2cc1Br	-35	-11	-37	-4	11	8
CN(C)CCCN(C(=O)c1ccc(S(=O)(=O)N2CCCC2)cc1)c1nc2ccc(Br)cc2s1	-5	4	-7	-82	4	83*
O=C(C[C@@H]1CC[C@H]2[C@@H](COC[C@H](O)CN2Cc2nccs2)O1)NCc1ccccc1	/	/	/	/	-14	/
CCCCC(=O)NC(c1cccc([N+](=O)[O-])c1)c1c(OC(C)=O)ccc2ccccc12 (stereo not given)	15	0	13	-7	/	8
CCCN(C)C[C@H]1Oc2ncc(-c3cccnc3)cc2C(=O)N([C@@H](C)CO)C[C@H]1C	/	/	/	/	0	/
CCCC(=O)N1CCN(c2ccc(NC(=O)c3cccs3)cc2Cl)CC1	-8	-1	-7	3	3	-5
Nc1ncnc2c1c(-c1ccc(Oc3ccccc3)cc1)cn2C1CCCC1	8	47*	17	-3	/	6
O=C(O)C[C@H]1C[C@@H]2c3cc(NC(=O)NC4CCCC4)ccc3O[C@@H]2[C@H](CO)O1	/	/	/	/	11	/
Nc1ccccc1Nc1cccc(C(F)(F)F)c1	50*	2	19	13	16	-15
[O-]/C(=C(\C(=S)Nc1cccc2ccccc12)[n+]1ccccc1)c1ccc2c(c1)OCCO2	104*	-1	84*	/	/	17
O=C(Nc1nc(-c2ccc(F)cc2)cs1)C1CCCO1 (stereo not given)	-20	-4	-44	85*	-18	-87
Cc1noc(C)c1S(=O)(=O)N(C)C[C@H]1OCCCC[C@@H](C)Oc2ccc(NC(=O)C3CCCCC3)cc2C(=O)N([C@H](C)CO)C[C@H]1C	/	/	/	/	3	/
O=C(CCNS(=O)(=O)c1ccc2c(c1)CCC(=O)N2)Nc1ccc2c(c1)OCCO2	68*	6	56*	/	/	11
O=C(Nc1ccc2c(c1)OCCO2)c1ccccn1	79*	48*	57*	-31	77*	33
Cc1ccc2c(c1)C1(OCCCO1)C(=O)N2CC(=O)NN	94*	/	-10	/	-3	/
O=C1ON=C(c2ccccc2[N+](=O)[O-])/C1=C/c1cccc([N+](=O)[O-])c1O	14	71*	6	-4	10	5
O=C(C[C@H]1C=C[C@H](NC(=O)Cc2ccccn2)[C@H](CO)O1)NCCc1ccccc1	/	/	/	/	21	/
COCCNC(=O)C[C@@H]1CC[C@@H]2[C@@H](COc3ccc(NC(=O)C4CCOCC4)cc3C(=O)N2C)O1	/	/	/	/	16	/
Clc1cccc(C[n+]2cc(-c3ccccc3)n3c2CCC3)c1	2	2	0	-12	-14	15
SMILES	TWEAK Fn14 block	LMP1 NFkB inh	TROY signal inh	MITF TRPM1 HTS	LGR2 inh	MITF TRPM1 inh
Cc1cc(C(=O)Nc2ccc(Cl)cc2)n(-c2ccccc2)n1	-13	3	-57	29	-12	-39
N#C/C(=C/c1ccc(CNS(=O)(=O)c2ccccc2)o1)C(N)=O	69*	0	-6	3	1	1
CC(=O)Nc1ccc(NC(=O)c2cc([N+](=O)[O-])cc([N+](=O)[O-])c2)cc1	-22	-2	-3	-22	-6	24
CC1=NN(c2ccc(Cl)cc2)C(=O)C1C(c1cccc(O)c1)c1c(C)[nH]n(-c2ccc(Cl)cc2)c1=O (stereo not given)	50*	-27	40	-6	/	8
Cc1ccc(-c2nn(-c3ccccc3)cc2/C=N/O)cc1	9	-16	-5	92*	-9	-94
CCN(CC)C(=S)Oc1ccc(Cl)cc1Cl	97*	-2	-3	-7	7	10
O=C(C[C@H]1C=C[C@H](NC(=O)C2CCOCC2)[C@@H](CO)O1)Nc1nccs1	/	/	/	/	10	/
Cc1ccc(C)c(Oc2cc(NC(=O)CCCn3nc(C)c([N+](=O)[O-])c3C)cc([N+](=O)[O-])c2)c1	73*	4	44	-10	27	9
O=C(Nc1cccc(Cl)c1)N[C@H]1CC[C@@H](CCNC(=O)C2CCCC2)O[C@@H]1CO	/	/	/	/	0	/
COc1ccc(C(=O)N2CCN(c3ccc([N+](=O)[O-])c(NCCc4ccc(OC)c(OC)c4)c3)CC2)cc1	92*	33	63*	-78	11	79*
O=C(NNC(=S)Nc1ccc(Cl)c(Cl)c1)c1ccccn1	-14	62*	-12	-36	4	40
CN1C(=O)c2cc(NC(=O)C3CCOCC3)ccc2OC[C@@H]2O[C@@H](CC(=O)NCc3ccc4c(c3)OCO4)CC[C@H]21	/	/	/	/	11	/
CC(C)(C)c1nc2c(s1)CCc1onc(-c3ccc(Br)cc3)c1-2	12	43*	-13	-5	3	3
O=C(NCc1cc(C(F)(F)F)ccc1Cl)c1cccc2c1C(=O)c1ccc(N3CCC(N4CCCCC4)CC3)cc1S2(=O)=O	-93	-38	-7	/	+	/
Cc1ccc(NC(=S)NCC(C)CSc2ccc(Cl)cc2)cc1 (stereo not given)	2	-3	11	-10	21	8
O=C(CSc1nnc(NC(=O)c2ccccc2[N+](=O)[O-])s1)NC1CCCC1	-6	-5	-26	-7	-1	10
O=C(CSc1nc2ccccc2[nH]1)N1CCN(c2ccccc2)CC1	15	-3	-22	/	/	-15
O=C1CCN(c2ncccc2[N+](=O)[O-])CC1	6	6	-22	9	-21	-6
O=C(NCc1ccc2c(c1)OCO2)c1nc(S(=O)(=O)Cc2ccccc2F)ncc1Cl	79*	11	76*	-92	8	91*
CC(=O)N(C(C)=O)c1ncc2c([nH]c3ccccc32)c1C#N	55*	27	54*	-32	16	35
